COUP-TFII inh – NR2F2 (human) inhibition, primary screen | inhibition, % at 8.6 µM | AID 686940 | P24468 | HEK293T NGFI-A luciferase reporter, luminescence | hit rate 0.7% among 370,000;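 active = inhibition above a per-plate cutoff, mean inhibition of test wells between control levels plus 3 SD, cut at about 38% in these data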;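 note: cells cotransfected with COUP-TFII expression vector driving the NGFI-A reporter; 0% = median of COUP-TF2 test wells and 100% = reporter-only cells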
LRH-1 inv ag – suppresses constitutive activity of human LRH-1; O00482; hit rate 0.13% among 360,000; HEK293T StAR-luciferase reporter, LRH-1 transfected, 24 h; inhibition, % at 3.6 µM; AID 602396;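 active = inhibition above the mean inhibition of all tested compounds plus 3 SD, cut at about 73% in these data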;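 note: 0% = DMSO wells and 100% = reporter-only cells lacking LRH-1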
GalR3 antagonist – human GalR3 antagonism. O60755. HEK293 GalR3-CNG cAMP membrane potential fluorescence; galR3 body fused to GalR1 C-terminus. inhibition, % at 3 µM. hit rate 0.44% among 360,000. AID 651719;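 active = inhibition above the screen-wide average plus 3 SD, cut at about 13% in these data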;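 note: forskolin and galanin both at EC90 stimulate the cells; cAMP rise reported by CNG channel membrane potential dye signal; 0% = forskolin plus galanin with DMSO and 100% = forskolin alone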
NCOA2 inhibitor – inhibits human steroid receptor coactivator 2; AID 651957; Q15596; HEK293 GAL4-SRC2 luciferase reporter, luminescence; hit rate 0.17% among 370,000; inhibition, % at 9 µM;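 active = inhibition above the mean inhibition of all tested compounds plus 3 SD, set per campaign, cut at about 52% in these data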;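 note: 0% = DMSO treated cells and 100% = cells given Gossypol at 36 µM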
SRC1 inh – human NCOA1 inhibition; HEK293 GAL4-SRC1 luciferase reporter, luminescence; inhibition, % at 3.6 µM; hit rate 0.12% among 360,000;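 active = inhibition above the campaign mean plus 3 SD, with each screening campaign given its own cutoff, cut at about 60% in these data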;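 note: 0% = DMSO treated cells and 100% = gossypol at 36 µM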
Target sequence (Q15788 whole entry, looked up, the tested form may be a part): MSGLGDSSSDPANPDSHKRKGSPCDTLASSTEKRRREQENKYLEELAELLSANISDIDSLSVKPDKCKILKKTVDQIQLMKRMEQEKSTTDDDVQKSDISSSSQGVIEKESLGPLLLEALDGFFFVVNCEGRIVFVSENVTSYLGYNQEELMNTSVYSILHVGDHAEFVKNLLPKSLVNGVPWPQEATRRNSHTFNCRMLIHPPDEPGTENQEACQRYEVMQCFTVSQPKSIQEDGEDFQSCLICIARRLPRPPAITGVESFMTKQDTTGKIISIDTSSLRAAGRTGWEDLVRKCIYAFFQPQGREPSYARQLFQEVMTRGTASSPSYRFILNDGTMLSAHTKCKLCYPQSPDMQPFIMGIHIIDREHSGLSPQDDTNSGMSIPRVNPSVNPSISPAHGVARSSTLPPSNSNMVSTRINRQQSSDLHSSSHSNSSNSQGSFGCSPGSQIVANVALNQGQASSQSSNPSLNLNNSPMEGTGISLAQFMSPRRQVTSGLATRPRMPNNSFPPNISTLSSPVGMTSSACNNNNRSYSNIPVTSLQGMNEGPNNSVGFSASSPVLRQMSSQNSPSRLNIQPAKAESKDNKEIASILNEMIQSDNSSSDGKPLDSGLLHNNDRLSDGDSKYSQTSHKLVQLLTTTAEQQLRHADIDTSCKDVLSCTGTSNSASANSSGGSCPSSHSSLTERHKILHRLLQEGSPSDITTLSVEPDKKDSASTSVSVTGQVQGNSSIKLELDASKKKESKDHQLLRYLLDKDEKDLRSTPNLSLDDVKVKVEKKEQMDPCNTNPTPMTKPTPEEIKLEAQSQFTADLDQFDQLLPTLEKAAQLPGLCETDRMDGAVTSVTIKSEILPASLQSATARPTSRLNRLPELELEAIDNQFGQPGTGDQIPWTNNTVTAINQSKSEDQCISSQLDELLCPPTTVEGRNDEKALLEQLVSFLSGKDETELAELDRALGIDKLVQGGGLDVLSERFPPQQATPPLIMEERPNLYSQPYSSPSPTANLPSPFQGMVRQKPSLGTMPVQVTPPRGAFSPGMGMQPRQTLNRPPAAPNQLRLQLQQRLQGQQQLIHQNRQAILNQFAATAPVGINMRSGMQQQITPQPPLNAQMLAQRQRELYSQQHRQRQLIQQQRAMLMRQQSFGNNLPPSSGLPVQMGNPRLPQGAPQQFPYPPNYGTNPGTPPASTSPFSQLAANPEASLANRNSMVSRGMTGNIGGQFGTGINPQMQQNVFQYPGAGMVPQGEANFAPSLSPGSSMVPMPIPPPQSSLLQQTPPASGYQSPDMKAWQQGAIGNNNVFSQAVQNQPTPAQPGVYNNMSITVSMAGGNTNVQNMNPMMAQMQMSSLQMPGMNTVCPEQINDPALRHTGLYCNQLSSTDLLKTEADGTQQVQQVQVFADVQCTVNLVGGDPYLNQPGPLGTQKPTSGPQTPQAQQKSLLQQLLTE
SRC3 inh – inhibits human SRC3 coactivator | HEK293 GAL4-SRC3 luciferase reporter, luminescence | Q9Y6Q9 | inhibition, % at 3.6 µM | AID 588352 | hit rate 0.17% among 360,000;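 active = inhibition above a per-campaign cutoff, the mean of all compounds plus 3 SD, cut at about 60% in these data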;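 note: 0% = DMSO-treated cells and 100% = gossypol-treated cells at 36 µM; higher means less SRC3-driven luciferase light from the GAL4 reporter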
GalR3 antag conf – GalR3 (human) antagonism, confirmation; inhibition, % at 3 µM; hit rate 59% among 1,600; HEK293 GalR3 CNG cAMP biosensor, membrane potential fluorescence; galR3 fused to GalR1 carboxy tail; challenged with forskolin and galanin at EC90; AID 652245; shares compounds with GalR3 antagonist;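 active = inhibition above the primary screen's cutoff, the mean inhibition of all screened compounds plus 3 SD, cut at about 13% in these data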;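 note: 0% = forskolin plus galanin and 100% = forskolin alone with DMSO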
CNG parental – acts as nonspecific agonist in parental HEK-CNG cells; shares compounds with GalR3 antagonist; HEK293-CNG parental cells, cAMP membrane potential fluorescence; normalised: DMSO wells 0%, forskolin wells 100%; activation, % at 3 µM; hit rate 10% among 1,600; AID 652268; in the data active = activation above about 1.3%
Gal4-VP16 ctr – VP16 inhibition counter-screen for COUP-TFII; inhibition, % at 8.5 µM; HEK293 Gal4-VP16 luciferase reporter, luminescence; AID 687007; hit rate 25% among 2,500; shares compounds with COUP-TFII inh; in the data active = inhibition above about 13%
NR2F2 inh conf – COUP-TFII (NR2F2) inhibition, confirmation assay; inhibition, % at 8.5 µM; HEK293 NGFI-A luciferase reporter, luminescence; hit rate 45% among 2,500; AID 687008; shares compounds with COUP-TFII inh;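 active = mean inhibition over three repeats above a set limit taken from the earlier primary screen, cut at about 38% in these data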;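 note: 100% = cells given the luciferase reporter alone without the COUP-TF2 vector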
The depositor's hits bear a star; · = not tested or not shown; ! = not confirmed by another sample. In the library only some 1.1% were active in any assay of this set; here they are far more common.

SMILES	COUP-TFII inh	LRH-1 inv ag	GalR3 antagonist	NCOA2 inhibitor	SRC1 inh	SRC3 inh	GalR3 antag conf	CNG parental	Gal4-VP16 ctr	NR2F2 inh conf
CC(Nc1ncnc2ccccc12)c1ccccc1 (stereo unspecified)	71*	45	96*	13	10	20	106*	0	4	61*
CN(CCOc1ccc(Cl)cc1)C(=O)c1cccc(S(=O)(=O)N2CCN(Cc3ccccc3)CC2)c1	67*	25	31*	22	13	5	84*	1	15*	58*
COc1ccc2nc(NC(=O)c3ccccc3C(=O)O)sc2c1	-2	-4	-8	-37	-3	-9	·	·	·	·
COCC1CCCCN1C(=O)c1cc(COc2ccc3ncccc3c2)on1 (stereo unspecified)	44*	29	25*	28	0	22	93*	0	6	57*
COc1ccc(/C=C2\Sc3ccc(C(=O)N4CCN(Cc5ccccc5)CC4)cc3N(C)C2=O)cc1OC	71*	32	60*	23	11	28	106*	0	6	58*
CC1(C)Cc2ccccc2-c2nc3ccccc3c(=O)n21	-17	2	·	10	20	2	3	0	·	·
Cc1[nH]c(=O)[nH]c(=O)c1/C=N/NC(=O)[C@H](C)NC(=O)OC(C)(C)C	4	-1	·	12	6	-1	1	0	·	·
COc1ccc(-c2oc3ccc(N4CCOCC4)cc3c2C#CCO)cc1	71*	56	57*	11	32	47	30*	-1	5	53*
COc1ccc(OC)c(C2=Nn3c(nnc3C3CCCCC3)SC2)c1	6	34	-2	-4	3	11	·	·	·	·
Cc1oc(-c2ccc(Cl)cc2)nc1CN1CCCC(C(=O)NCc2cccnc2)C1 (stereo unspecified)	52*	28	83*	4	8	16	111*	0	13	46*
C[C@@H]1CN([C@H](C)CO)C(=O)CCCn2nncc2CO[C@@H]1CN(C)C(=O)Nc1cccc2ccccc12	-12	9	-4	16	-6	-14	·	·	·	·
COc1ccc(-c2cn(-c3ccccc3)c3[n+]2CCS3)cc1	50*	44	16*!	14	22	34	0	0	4	34
O=C(N[C@@H](Cc1ccccc1)C(=O)N1CCC2CCN(S(=O)(=O)c3ccccc3)CC21)[C@@H]1CCCN1 (stereo partly specified)	-13	·	·	-9	·	·	·	·	·	·
O=C(NCC1CCN(Cc2ccc(Cl)cc2)CC1)C1CCCN(c2ncnc3c2nc2n3CCCCC2)C1 (stereo unspecified)	58*	24	62*	31	3	27	84*	2.0*	8	34
COc1ccc(S[C@]2(C(=O)N3CCCC3)CC(=O)N(C(=O)CCc3ccccc3)[C@@H]2c2ccc(OC)cc2)cc1	6	·	·	12	·	·	·	·	·	·
Cc1cccc(Oc2ccc(N)cc2)c1	13	-11	-6	-15	-104	-9	·	·	·	·
Cc1ccc(Oc2ccccc2NC(=O)CSCC(=O)Nc2cc(C)on2)cc1	62*	15	84*	0	42	4	68*	0	4	49*
O=c1c2ccccc2nc2c3ccccc3cnn12	-30	-69	-5	-41	-36	-26	·	·	·	·
O=C(CNc1ccccc1F)Nc1cc(S(=O)(=O)N2CCCCC2)ccc1Cl	-39	-15	-8	12	-6	10	·	·	·	·
CC1=CC(=O)C(C(C)C)=C/C1=N/OS(=O)(=O)c1ccccc1	58*	9	92*	14	-35	-16	35*	0	10	13
Cc1ccc([N+](=O)[O-])cc1S(=O)(=O)N1CCCC1	-18	9	·	-17	6	2	0	0	·	·
CCCCCCCCCn1ccc(=N)cc1	77*	84*	96*	31	52	68*	110*	0	22*	82*
